Screens: PubChem, several laboratories
Shown are actives, neighbours in structure and some others; about 0.45% of the full set was active somewhere.
NR5A2 inv ag: inverse agonists of human LRH-1 (NR5A2) | HEK293T StAR-luciferase reporter, LRH-1 transfected, 24 h | inhibition, % at 3.6 µM | actives 0.13% (n = 360,000);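 active = inhibition above the mean inhibition of all tested compounds plus 3 SD, cut at about 73% in these data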;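 note: 0% = DMSO wells and 100% = reporter-only cells lacking LRH-1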
Target sequence (O00482 whole entry, looked up): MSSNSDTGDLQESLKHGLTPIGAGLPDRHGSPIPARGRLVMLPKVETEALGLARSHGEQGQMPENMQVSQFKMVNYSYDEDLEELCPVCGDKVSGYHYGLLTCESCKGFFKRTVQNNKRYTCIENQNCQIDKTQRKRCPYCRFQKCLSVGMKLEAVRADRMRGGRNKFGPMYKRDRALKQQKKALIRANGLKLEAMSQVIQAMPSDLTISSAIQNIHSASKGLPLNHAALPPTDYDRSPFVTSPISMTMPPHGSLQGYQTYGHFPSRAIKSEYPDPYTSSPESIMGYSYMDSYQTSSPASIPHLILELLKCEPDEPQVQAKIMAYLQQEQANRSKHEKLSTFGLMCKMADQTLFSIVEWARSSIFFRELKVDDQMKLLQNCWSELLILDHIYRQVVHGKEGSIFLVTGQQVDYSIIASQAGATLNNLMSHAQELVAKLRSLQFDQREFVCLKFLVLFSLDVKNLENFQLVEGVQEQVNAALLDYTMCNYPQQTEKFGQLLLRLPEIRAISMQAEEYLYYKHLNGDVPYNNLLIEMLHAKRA
NCOA1 inh: inhibits human SRC1 coactivator; inhibition, % at 3.6 µM; Q15788; actives 0.12% (n = 360,000); HEK293 GAL4-SRC1 luciferase reporter, luminescence;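 active = inhibition above the campaign mean plus 3 SD, with each screening campaign given its own cutoff, cut at about 60% in these data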;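 note: 0% = DMSO treated cells and 100% = gossypol at 36 µM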
NCOA2 inhibitor: inhibits human steroid receptor coactivator 2; HEK293 GAL4-SRC2 luciferase reporter, luminescence; inhibition, % at 9 µM; actives 0.17% (n = 370,000); AID 651957; Q15596;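 active = inhibition above the mean inhibition of all tested compounds plus 3 SD, set per campaign, cut at about 52% in these data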;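 note: 0% = DMSO treated cells and 100% = cells given Gossypol at 36 µM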
SRC3 inh: inhibitors of human steroid receptor coactivator 3 (SRC3) | inhibition, % at 3.6 µM | actives 0.17% (n = 360,000) | HEK293 GAL4-SRC3 luciferase reporter, luminescence | Q9Y6Q9;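 active = inhibition above a per-campaign cutoff, the mean of all compounds plus 3 SD, cut at about 60% in these data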;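 note: 0% = DMSO-treated cells and 100% = gossypol-treated cells at 36 µM; higher means less SRC3-driven luciferase light from the GAL4 reporter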
LGR2 antag: inhibitors of bursicon-induced Drosophila LGR2 receptor cAMP signaling. AID 720647. HEK293 LGR2, CRE-luciferase, bursicon-stimulated, 4 h. inhibition, % at 9.99 µM. actives 0.35% (n = 380,000);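 active = drop in luminescence signal, shown as inhibition above about 50% in the replicate tests, limit read from the data, passing the limit was not always enough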;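 note: agonist challenge used bursicon conditioned medium at about half maximal strength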
The depositor's hits bear a star; · = no result given; ! = not confirmed by another sample.

SMILES	NR5A2 inv ag	NCOA1 inh	NCOA2 inhibitor	SRC3 inh	LGR2 antag
Cc1ccc(C(=O)NC(C#N)=C(Cl)Cl)cc1	·	·	27	·	106*
CCCc1ccc(-c2ccc(/C=C/C(=O)O)cc2)nc1	78*	71*	88*	65*	58*
C[C@H]1CN([C@@H](C)CO)C(=O)c2cc(NC(=O)CCCCCC(=O)Nc3ccccc3N)ccc2O[C@H]1CN(C)C(=O)NC1CCCCC1	·	·	·	·	9
Cc1cn([C@@H](CCCCNC(=O)OC(C)(C)C)C(=O)NCCCCCCCCCCC(=O)N2CCN(C(=O)OC(C)(C)C)CC2)nn1	35	35	·	64*	·
COc1ccc(S(=O)(=O)N(C)C[C@@H]2OCCCC[C@@H](C)Oc3ccc(NS(=O)(=O)c4ccc(F)cc4)cc3C(=O)N([C@H](C)CO)C[C@H]2C)cc1	·	·	·	·	12
O=C1CN(C(=O)Cn2ncc(Cl)c(Cl)c2=O)c2ccccc2N1	-66	-25	-15	-13	105*
COc1ccc2c3c([nH]c2c1)[C@H](CO)N(C(=O)C1CCCC1)CC31CN(S(C)(=O)=O)C1	·	·	·	·	-6
CO[C@H]1CN(C)C(=O)c2ccc(NC(C)=O)cc2OC[C@H](C)N(C(=O)c2cccnc2)C[C@@H]1C	·	·	·	·	-16
O=C1C=CC(=O)C(CNc2ccc(C(=O)OCc3ccccc3)cc2)=C1	-42	-75	67*	-15	9
CCCNC(=O)N1CC2(CCN(C(=O)C3CCC3)CC2)c2c([nH]c3cc(OC)ccc23)[C@@H]1CO	·	·	·	·	6
C[C@H]1CN([C@@H](C)CO)S(=O)(=O)c2ccc(C#CC3CC3)cc2O[C@H]1CN(C)C(=O)Nc1cc(F)ccc1F	·	·	·	·	-13
O=C1NC[C@H](c2ccccc2)OC(=O)[C@@H](Cc2ccc(F)cc2)C/C=C\C[C@H]1CC(=O)N(CCO)Cc1ccccc1	30	30	18	24	61*
COc1ccccc1/C=C/C(=O)c1c2c(c(C)[nH]c1=O)CCCC2	12	31	58*	65*	56*
CCC(=O)N1CCC2(CC1)CN(C(=O)Cc1ccccc1)[C@@H](CO)c1c2c2ccc(OC)cc2n1C	·	·	·	·	3
COc1ccc(NC(=O)Cc2ccccc2)cn1	12	9	-45	4	2
CCC(=O)N1CCC2(CC1)CN(Cc1ccccn1)[C@H](CO)c1[nH]c3cc(OC)ccc3c12	·	·	·	·	-10
CNC(=O)C[C@H]1CC[C@H]2[C@H](COc3ccc(NC(=O)c4ccc(C(F)(F)F)cc4)cc3C(=O)N2C)O1	·	·	·	·	-4
C[C@H](CO)N1C[C@H](C)[C@@H](CN(C)S(=O)(=O)c2cn(C)cn2)Oc2ccc(NC(=O)Nc3ccc(F)cc3)cc2CC1=O	·	·	·	·	-34
O=C(Nc1ccc(Cl)cc1)Nc1cccc(C(=O)O)c1	-191	-133	-63	-88	92*
C/C(CC(=O)Nc1ccc(C)c(Cl)c1)=N\NC(=O)Cc1cccs1	-24	-6	-30	-32	-8
Cc1cc(C(=O)Nc2ccc3c(c2)OCCO3)ccc1[N+](=O)[O-]	-124	-62	-26	-52	59*
Cc1noc(C)c1NC(=O)Nc1ccc2c(c1)C(=O)N([C@@H](C)CO)C[C@H](C)[C@H](CN(C)S(=O)(=O)c1ccc(F)cc1)OCCCC[C@@H](C)O2	·	·	·	·	3
COc1cc(C(=O)Oc2cccc(Nc3ncnc4ccccc34)c2)cc(OC)c1OC	22	2	-1	21	85*
NC[C@H](Cc1ccccc1)NCCCCC1CCCCC1	2	2	4	0	-11
COc1ccc(-c2nnn(CC(=O)N(Cc3ccccc3Cl)C(C(=O)NCC3CCCO3)c3ccco3)n2)cc1OC (stereo unspecified)	-14	-11	95*	11	·
SMILES	NR5A2 inv ag	NCOA1 inh	NCOA2 inhibitor	SRC3 inh	LGR2 antag
C[C@H]1CCCCO[C@H](CN(C)C(=O)Nc2ccc3c(c2)OCO3)[C@@H](C)CN([C@@H](C)CO)C(=O)c2cc(NC(=O)C3CCCCC3)ccc2O1	·	·	·	·	4
Cc1cnc(NC(=O)COc2ccccc2Cl)s1	-75	-29	34	-12	91*
CCNC(=O)[C@@H]1[C@@H](CO)[C@@H]2Cn3c(ccc(-c4ccc(OC)cc4)c3=O)[C@@H]2N1Cc1ccccc1	·	·	·	·	10
COc1ccc2c3c(n(C)c2c1)[C@@H](CO)NCC31CN(C(=O)Nc2ccc(F)cc2F)C1	·	·	·	·	4
Cc1cccc(S(=O)(=O)N2C[C@@H]3N[C@H](C2)C3c2ccc(-c3cccc(C#N)c3)cc2)c1 (stereo partly specified)	·	·	·	·	0
COc1ccc2c3c(n(C)c2c1)[C@H](CO)N(C(=O)C1CCCCC1)CC31CN(C(=O)Nc2cccc(F)c2)C1	·	·	·	·	6
COC1=C(C)C(=O)C2=C(C1=O)C1C3CC4=C(C(=O)C(OC)=C(C)C4=O)C(CNC(=O)C(C)=O)N3C(C#N)C(C2)N1C (stereo unspecified)	96*	84*	63*	85*	97*
COC(=O)c1cn(NC(=O)c2cc([N+](=O)[O-])ccc2F)c(=O)c2ccccc12	76*	70*	59*	78*	17
CC(=O)N1CC2(C1)[C@H](c1ccc(-c3cccc(F)c3)cc1)[C@H](CO)N2CC1CCCC1	·	·	·	·	-15
Cc1noc(C)c1NC(=O)N(C)C[C@@H]1Oc2ncc(C#CCN(C)C)cc2C(=O)N([C@@H](C)CO)C[C@H]1C	·	·	·	·	4
Cc1ccc(S(=O)(=O)CC(CN2CCCCC2)N2CCCCC2)cc1 (stereo unspecified)	0	25	27	18	39
CC(C)(C)c1ccc(OCCCN2CCC(C(O)(c3ccccc3)c3ccccc3)CC2)cc1	·	·	-34	·	·
N#CC(C#N)=C(Nc1ccc(F)cc1)SCc1cccc(F)c1	36	24	13	27	53*
CN(C)S(=O)(=O)c1cccc(NC(=O)COc2ccccc2C(=O)Nc2ccccc2)c1	7	-1	-9	-1	45*
Cn1c(=O)c(/C=C/c2ccccc2)nc2ccccc21	-121	-91	-64	-101	-17
CC(C)CC(=NNC(=O)c1ccncc1)c1cc(Cl)ccc1O	45	53	-5	71*	14
CO[C@H]1CN(C)C(=O)c2ccc(NC(=O)C3CC3)cc2OC[C@@H](C)N(Cc2cncnc2)C[C@H]1C	·	·	·	·	4
CCCNC(=O)N1CC2(CN(S(C)(=O)=O)C2)c2c(n(C)c3cc(OC)ccc23)[C@H]1CO	·	·	·	·	12
c1ccc(-c2cnc(-c3ccccc3)nn2)cc1	-69	-89	-37	-118	74*
COc1cccc(N2C(=O)CC(NNC(=O)c3cccs3)C2=O)c1 (stereo unspecified)	-25	-5	100*	2	·
COc1cccc2c1C(=O)c1c(O)c3c(c(O)c1C2=O)C[C@](O)(C(C)=O)C[C@H]3O[C@@H]1C[C@@H](N)[C@@H](O)[C@@H](C)O1	99*	-165	47	-105	1
Cc1nc(S(=O)(=O)N(C)c2ccccc2)c(C#N)c(C)c1Cl	14	18	54*	31	·
CCC(=O)N[C@@H]1C=C[C@H](CC(=O)NCC2CC2)O[C@@H]1CO	·	·	·	·	3
O=c1c(Br)ccc(Br)cc1Br	8	-131	58*	-35	19
O=C(NC1CCCCC1)N1CC(=O)N2[C@H](C1)[C@@H](c1ccc(-c3cccc(F)c3)cc1)[C@@H]2CO	·	·	·	·	-8
COc1cc2ccccc2ccc1=NO	36	48	54*	49	17
